Experimental data: the supplement of paper PMC13392028
Over roughly 4,100 sequences, “RBNS R-value (6-mer enrichment in protein-bound RNA vs input library)” has its median near 0.96; the highest 2% begin near 2.4. The list comes from a sample in which the highest values are over-represented; it also holds similar and randomly drawn sequences.

Tested on: PyIESI-1 RRM domain (Plasmodium yoelii PY17X_0911200 aa 795-956, GST fusion)
Experiment: RBNS R-value (6-mer enrichment in protein-bound RNA vs input library) (ratio); higher = stronger binding preference; the methods of the paper give 50 / 100 / 500 nM protein instead
Description: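 RNA Bind-n-Seq: recombinant GST-tagged IESI-1 RRM domain was incubated at room temperature with a random 40-nt in vitro transcribed RNA library at 250, 500 or 1000 nM protein. Bound RNA was pulled down on glutathione beads and sequenced. R-value is the enrichment of each 6-mer in the bound RNA relative to the input library. Each 6-mer sits inside the random 40-mer context, not as an isolated oligo. Values are replicate 1 only.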

Sequence	RBNS R-value (protein concentration: 250 nM)	RBNS R-value (protein concentration: 500 nM)	RBNS R-value (protein concentration: 1000 nM)
ACAUCG	0.752	0.777	0.749
CAUUAG	0.57	0.593	0.579
GUGAUG	5.06	4.7	4.68
GAGGAC	1.09	1.06	1.02
UCCUCG	0.965	0.991	0.988
AGAUCA	0.82	0.812	0.814
AAUUGA	2.42	2.26	2.31
ACUCUC	0.893	0.906	0.906
CAUGCU	0.844	0.875	0.883
CGUGCU	0.967	0.973	0.954
GAUUCU	2.89	2.77	2.85
AUGGGA	1.34	1.34	1.29
AUAGUC	0.632	0.65	0.627
AGAUAU	0.962	0.983	1
GAUUUC	3.38	3.2	3.32
GAAUGC	1.17	1.18	1.17
AGUGAU	3.53	3.36	3.56
GUCUGG	0.813	0.839	0.796
UGAUUC	6.24	5.67	5.91
UCUGAA	1.01	1.03	0.99

Sequence	RBNS R-value (protein concentration: 250 nM)	RBNS R-value (protein concentration: 500 nM)	RBNS R-value (protein concentration: 1000 nM)
GAUACC	1.83	1.85	1.99
UAUACC	0.57	0.601	0.592
UGAUUG	5.45	4.95	4.94
AAUGAU	5.76	5.22	5.56
GGAUUU	1.08	1.1	1.06
CUUGAA	1.18	1.17	1.15
AGAUCU	0.946	0.924	0.93
UCCCAU	0.805	0.831	0.834
UAAUGA	1.69	1.65	1.71
UGGGUA	0.987	1.02	0.989
GUGGAG	0.967	0.977	0.96
CGGUGA	1.36	1.39	1.35
CACACU	0.829	0.834	0.839
UAUGCG	0.859	0.856	0.873
UACAGC	0.713	0.73	0.722
UCGGAA	0.911	0.907	0.87
CGGGUA	0.923	0.929	0.9
GAUGGC	3.56	3.12	3.1
GCAAGC	0.92	0.933	0.931
AUUUGG	1.56	1.52	1.53

Sequence	RBNS R-value (protein concentration: 250 nM)	RBNS R-value (protein concentration: 500 nM)	RBNS R-value (protein concentration: 1000 nM)
AUGAGA	1.6	1.58	1.57
UGAUCU	2.74	2.75	2.93
UCACCA	0.862	0.849	0.9
UGCCUC	1.11	1.13	1.19
UUUGAC	1.48	1.47	1.5
UAUUUA	0.42	0.445	0.418
GGAGUU	0.958	0.98	0.948
GGUGAC	1.01	1.04	0.983
GAUGGG	2.54	2.43	2.36
GCUACU	0.838	0.861	0.829
CAUGCA	0.757	0.762	0.774
AAUGAA	1.03	1.02	1.02
AAACAA	0.781	0.765	0.773
UUUUGC	1.25	1.28	1.3
AGCCUU	0.931	0.961	0.982
CAUUGA	2.25	2.16	2.24
UCUGUU	0.847	0.911	0.878
CAGAUA	0.96	0.988	1.02
